Source: PubChem
G9a block: inhibitors of human histone lysine methyltransferase G9a; Q96KQ7; G9a H3K9 monomethylation, AlphaScreen, 2 h; Potency, µM (titrated, usually from 102 µM), for inactives: at the highest dose activity, negative = inhibition, most hits filed as inhibitors; 8.8% of 350,000 active; AID 504332; also: % is scaled to controls: 0 for no effect and ±100 for the full control effect; nearly all actives have a fitted effect of over 75% in size
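AlphaScreen read-out: biotin-H3K9 peptide (500 nM) methylation by 20 nM enzyme with 20 uM SAM, 2 h at room temperature after 15 min compound preincubation; anti-monomethyl H3K9 antibody plus donor/acceptor beads, 10 min dark.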
BAZ2B inh: BAZ2B (human) inhibition; AlphaScreen BAZ2B-H3K14Ac peptide displacement; Q9UIF8; 4.4% of 360,000 active; Potency, µM (titrated, usually from 114 µM), for the others: at the top dose activity change, negative = inhibition, actives largely listed as inhibitors; also: % is scaled to controls: 0 for no effect and ±100 for the full control effect; nearly all actives have a fitted effect of over 60% in size
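Compounds, titrated to a top concentration of 110 uM, were incubated 30 min at room temperature with preformed BAZ2B/acetyl-K14 H3 peptide complex (50 nM each). Proximity signal was measured by AlphaScreen after 20 min with beads.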
L3MBTL1 block: inhibitors of human L3MBTL1. Potency, µM (series often up to 57.1 µM), without a hit: at the top dose activity, negative = inhibition, actives largely listed as inhibitors. AlphaScreen L3MBTL1–H3K9me1 peptide binding. 0.66% of 230,000 active; also: % is scaled to controls: 0 for no effect and ±100 for the full control effect; nearly all actives have a fitted effect of over 60% in size
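AlphaScreen assay: L3MBTL1 (50 nM final) was preincubated 30 min at room temperature with biotinylated H3(1-15)K9me1 peptide (75 nM final), then 30 min with library compounds; streptavidin donor and nickel chelate acceptor beads (10 ug/mL final) added, 30 min dark.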
JMJD2A Tudor inh: inhibitors of human JMJD2A Tudor domain | O75164 | AlphaScreen JMJD2A-Tudor / H3K4me3 peptide binding | Potency, µM (highest dose often 114 µM), without a hit: top-dose activity change, negative = inhibition, usual class: inhibitors | 4.4% of 390,000 active | AID 504339; also: % is scaled to controls: 0 for no effect and ±100 for the full control effect; nearly all actives have a fitted effect of over 50% in size
HP1b chromo inh: inhibitors of HP1-beta chromodomain binding to methylated histone tails | P83916 | AlphaScreen HP1-beta / biotin-H3K9me3 peptide binding | Potency, µM (series often up to 114 µM), inactives show at the highest dose activity change, negative = inhibition, usual class: inhibitors | 0.56% of 390,000 active | AID 540317; also: nearly all actives have a fitted effect of over 70% in size
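Compound inhibition of the preformed complex between 50 nM HP1-beta and 50 nM biotinylated H3K9me3 peptide was read by AlphaScreen. Buffer was PBS pH 7.4 with 0.01% Tween-20. Incubations ran 30 min at room temperature, with 10 ug/mL donor/acceptor beads.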
Starred values were filed as active, the others as inactive; ? = inconclusive; . = not tested or not shown; [ ] = dose if it differs, or a comment. The list is not random: actives were taken first. Their share in the collection is about 11%. Calls follow the shape of the dose curve; as a rule, active = well fitted inhibition curve with a large enough effect; inconclusive = small, poorly fitted or top-dose-only effect; inactive = no such curve, though single readings can be large or run the other way. Potency is read from the fitted curve at half-maximal effect.

SMILES | G9a block | BAZ2B inh | L3MBTL1 block | JMJD2A Tudor inh | HP1b chromo inh
CCN1/C(=C/c2sc(-c3ccccc3C)c[n+]2C)Sc2ccccc21 | 11µM* | -22% | . | ? | -12%
Cc1ccc(Nc2nc(N)nc(CN3CCN(Cc4ccc5c(c4)OCO5)CC3)n2)c(C)c1 | 3% | 56µM* | -11% | -33%[57.1 µM] | ?
CC1=C(c2ccccc2)[N+](=O)C2(CCCC2)N1[O-] | -23%[59 µM] | 2% | 4% | -11% | 13%
Cc1cc(C)cc(NC(=O)C(=O)NCC(c2cccnc2)N2CCc3ccccc3C2)c1 (centres undefined) | -3%[59 µM] | -3% | . | -1% | 21%
COc1cc(OC)c(NC(=O)c2c(C)oc3nc(C)nc(N4CCOCC4)c23)cc1Cl | -1%[59 µM] | 8%[57.1 µM] | . | -3% | 36%
O=C(COc1ccc(Cl)cc1)Nc1nc(-c2ccncc2)cs1 | 7.9µM* | -17% | . | -32% | ?
CCOC(=O)c1cc2c(C)n(-c3ccc(C)cc3)c(C)c2ccc1=O | . | 45µM* | -6% | ? | ?
O=C(NC(C(=O)c1ccccc1)n1cnccc1=O)c1ccccc1 (centres undefined) | . | 2% | 2% | -4% | 57%
NCCS | 14µM* | 4% | 13% | -12% | ?
CCN(CC)c1ccc(NC(=O)C2=CC=CN3CCS(=O)(=O)N=C23)cc1 | ? | 45µM* | -9% | ? | -23%
COc1cccc([C@@H]2Oc3ccc(OC)cc3C(=O)[C@H]2O)c1 | 79µM* | 10% | 12% | -9% | 34%
CCOC(=O)c1c(-c2ccccc2)oc2ccc(N(C(C)=O)S(=O)(=O)c3ccc(C)cc3)cc12 | 6%[59 µM] | -1% | . | -10% | 12%
COc1ccc(S(=O)(=O)Nc2c(O)c3ccccc3oc2=O)cc1 | -36%[12.7 µM] | 29% | . | -8% | 19%
CC(Oc1cccc(Cl)c1)C(=O)Nc1ccc(S(=O)(=O)NC2=NCCCCC2)cc1 (centres undefined) | 35µM* | 6% | -1% | -18% | 9%
CC1CCN(c2ccc(C(=O)O)cc2N)CC1 | 79µM* | 50µM* | -3% | -25% | 6%
CN(Cc1ccc(F)cc1)S(=O)(=O)c1nnc(NC(=O)c2ccc(F)cc2)s1 | -3%[59 µM] | -15% | . | -7% | 37%
CCC1(c2ccccc2)NC(=O)N(CC(=O)Nc2cccc(S(=O)(=O)N3CCCCC3)c2)C1=O (centres undefined) | 45µM* | -26% | 15% | -32% | 4%
CC(C)c1ccc(CNc2cc(N3CCCC3)ccc2[N+](=O)[O-])cc1 | ? | ? | -8% | ? | -29%
Cc1ccc(C(=O)Nc2ccc(S(=O)(=O)O)c3cc(S(=O)(=O)O)cc(S(=O)(=O)O)c23)cc1NC(=O)c1cccc(NC(=O)Nc2cccc(C(=O)Nc3cc(C(=O)Nc4ccc(S(=O)(=O)O)c5cc(S(=O)(=O)O)cc(S(=O)(=O)O)c45)ccc3C)c2)c1 | 0.28µM* | . | . | . | .
CCc1cccc(C)c1NC(=O)Cn1cc2c(n1)CCCCC2 | -4%[59 µM] | 1% | . | -8% | 33%
COc1ccc(C2C3=C(CCCC3=O)NC3=C2C(=O)c2ccccc23)cc1 (centres undefined) | . | 35µM* | -11% | 50µM* | ?
COc1ccc(Nc2c(-c3ccco3)nc3ccc(C)cn23)cc1 | -13%[59 µM] | -34% | . | 0% | 28%
Cc1cc2oc(=O)cc(-c3cc4ccccc4o3)c2cc1O | -14%[59 µM] | ? | . | -32% | 14%
O=S(=O)(NNc1ccc(F)cc1F)c1cccc(Cl)c1 | 1.3µM* | ? | . | 10µM* | ?
CCN(CC)C(=O)c1sc2c(c1C)c(=O)n(-c1ccc(Cl)c(Cl)c1)c(=O)n2Cc1cc(=O)n2ccccc2n1 | ? | 8% | . | -3% | 81%
SMILES | G9a block | BAZ2B inh | L3MBTL1 block | JMJD2A Tudor inh | HP1b chromo inh
COCCNc1cc(N2CCN(C3CCCCC3)CC2)c2noc3c2c1C(=O)c1ccccc1-3 | ? | ? | . | 50µM* | ?
CCCCn1c(-c2csc3c2CCC(C)C3)n[nH]c1=S (centres undefined) | 24%[59 µM] | -7% | -6% | -27% | 6%
CC(=O)NCCOc1nc(N(C)C)nc(N2CCOCC2)n1 | -5%[12.7 µM] | 10% | -2% | 5% | 32%
CCN(CC)c1cc2c(cc1F)c(=O)c(S(=O)(=O)c1cccc(C)c1)cn2C | 2%[59 µM] | 0% | . | 1% | 34%
Cn1c(=O)n(Cc2ccccc2Cl)c(=O)c2c1[nH]c(=S)n2C | 1.3µM* | ? | . | 13µM* | ?
COc1cc(C=C2C(=O)c3ccccc3C2=O)cc(OC)c1 | . | -15% | . | -14% | 29%
CC(Sc1ccsc1[N+](=O)[O-])C(=O)N1CCN(c2ccccn2)CC1 (centres undefined) | ? | -17% | 2% | ? | 9%
O=C1c2cccnc2C(=O)N1CNc1ccc(Cl)cc1 | ? | 56µM* | -9% | -1% | 26%
CCc1ccc(NC(=O)CN2C(=O)C3(SCC(=O)N3c3ccccc3)c3ccccc32)cc1 (centres undefined) | -13%[59 µM] | 1%[57.1 µM] | . | -17% | 14%
Cc1cc(C)nc(N/N=C/C2=C(N3CCOCC3)C(=C\c3ccc(Cl)cc3)/CC2)n1 | ? | -32% | -10% | ? | 3%[57 µM]
COc1ccc(CNC(=O)CSc2nnc(C)c3c(C)n(-c4ccccc4)nc23)c(OC)c1 | -29%[59 µM] | -20% | . | -11% | -8%
Cc1ccc(SCC(c2ccccc2)N2CCN(CCc3ccccc3)CCC2=O)cc1 (centres undefined) | . | . | . | ? | 5%
Cc1ccc(C(=O)NCC(=O)OC(C)C(=O)Nc2ccc(N(C)C)cc2)cc1C (centres undefined) | 25µM* | ? | . | ? | ?
O=c1c2ccccc2nc2ccc(NCc3ccco3)nn12 | -12%[59 µM] | ? | -11% | -33% | -10%
Cc1ccc(-c2n[nH]c(=S)n2/N=C/C=C/c2ccccc2[N+](=O)[O-])cc1 | 0.28µM* | ? | . | -36% | ?
COc1ccc(-c2nn(-c3ccccc3)cc2/C=C2/SC(=S)N(Cc3ccco3)C2=O)c(C)c1 | -46% | -34% | -3% | ? | -12%
Fc1cccc(Cl)c1Cn1c(-c2cccs2)nc2ccccc21 | 5%[59 µM] | 6% | . | -4% | 47%
COc1ccc(C2C(C#N)=C(N)Oc3c2c(-c2ccccc2)nn3-c2ccccc2)c(OC)c1OC (centres undefined) | 50µM* | 25µM* | -16% | ? | ?
Cc1ccc(NC(=O)C2=C(c3ccccc3)S(=O)(=O)CCS2(=O)=O)cc1 | 40µM* | -2% | -11% | ? | -22%[57 µM]
COc1ccccc1N1CCN(/N=C/c2cc([N+](=O)[O-])ccc2Cl)CC1 | ? | 7.9µM* | -29% | ? | -20%
O=C(COc1ccccc1)NNC1=NS(=O)(=O)c2ccccc21 | 45µM* | . | 7% | -11% | 37%
Oc1cc(O)cc(/C=C/c2ccc(O)c(O)c2)c1 | 0.67µM* | ? | ? | 45µM* | 16µM*
CCn1c(SCc2ccccc2)nc2cc(S(N)(=O)=O)ccc21 | -13% | 2% | . | -15% | 12%
O=C(O)c1ccc(Nc2nc3ccc(Cl)cc3[nH]2)cc1 | 45µM* | ? | -1% | ? | 3%
